Assay results from PubChem BioAssay.
Activity calls are given as the source filed them.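 Rule for the calls, unless noted: active = visually confirmed hit in the image check and inhibition above 20%; inconclusive = visually confirmed hit but inhibition not above 20%; inactive = no visual hit in the image check.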

Tests used:
[1] = inhibitors of TNFa-induced NFkB p65 translocation, primary screen, imaging, HUVEC, MLSMR starter and 10KST1 sets (AID 438;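 active = inhibition above 20% together with a positive visual image hit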;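 note: compound added about 3h40 before a 20 min TNFalpha stimulation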;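 for inhibition: signal is the nuclear over cytoplasmic p65 intensity ratio per well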); settings: HUVEC TNFa-induced p65 nuclear translocation; cell count: measured here: nuclei count (cytotoxicity indicator), at 2.08 µM; inhibition: at 2 µM, stronger effect = higher value, 0% TNFa-plus-vehicle, 100% no-TNFa wells
[2] = reduction of polyQ htt aggregates in cells – imaging, exon1htt(103Q)mCFP cells, high-content imaging, primary screen (AID 483;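 active = visual image review flags a hit and inhibition of aggregation exceeds 20%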;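 note: compound exposure lasted 3 days before fixation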;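 for nuclei count: percent of the per-plate median nuclei count of sample wells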); settings: exon1htt(103Q)mCFP cell line, aggregate imaging, at 2 µM; inhibition of aggregation: stronger effect = higher value; nuclei count: measured here: cell count, toxicity
[3] = endothelial E-selectin expression blockers – imaging, HUVEC, immunofluorescence, MLSMR starter and 10KST1 sets, primary screen (AID 487); settings: HUVEC TNFalpha-induced E-selectin immunofluorescence imaging, at 2 µM; inhibition: stronger effect = higher value; nuclei count: measured here: cell number, toxicity;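 for inhibition: signal is fraction of cell area covered by stained E-selectin grains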;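 for nuclei count: 100% = median nuclei count of all wells on the same plate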
[4] = target: Voltage-gated potassium channel subunit beta-2 (Rattus norvegicus) (UniProt P62483); assay: inhibitors of rat Kvbeta2 reductase activity – biochemical, NADPH fluorescence, primary screen (AID 622;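 active = fluorescence slope higher than the sample average by over 3 SD, cut at about -0.22 in these data, passing the limit was not always enough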;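 note: slope of raw intensity against log time taken from 70 to 1610 s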); settings: recombinant KvBeta, 4-cyanobenzaldehyde reduction, at 10 µM, stronger effect = higher value
Chain of Voltage-gated potassium channel subunit beta-2 (Rattus norvegicus) (P62483 whole entry, looked up): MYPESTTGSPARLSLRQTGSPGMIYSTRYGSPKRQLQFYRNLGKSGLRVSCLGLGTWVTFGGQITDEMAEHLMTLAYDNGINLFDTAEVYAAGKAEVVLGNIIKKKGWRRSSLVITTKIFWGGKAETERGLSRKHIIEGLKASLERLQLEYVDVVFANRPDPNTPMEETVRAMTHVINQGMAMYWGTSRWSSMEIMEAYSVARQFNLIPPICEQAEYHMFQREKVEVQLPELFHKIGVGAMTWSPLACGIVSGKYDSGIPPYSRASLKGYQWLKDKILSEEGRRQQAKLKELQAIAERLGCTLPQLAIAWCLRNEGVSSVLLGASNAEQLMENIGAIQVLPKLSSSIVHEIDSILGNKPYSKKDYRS

[5] = target: Voltage-gated potassium channel subunit beta-2 (Rattus norvegicus) (UniProt P62483); assay: enhancers of rat Kvbeta2 NADPH turnover – biochemical, NADPH fluorescence, primary screen (AID 623;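 active = NADPH fluorescence slope more negative than the mean of all samples by about 3 SD, 99.7% confidence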;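 note: fluorescence intensity change per second fitted from 20 to 320 s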); settings: Recombinant KvBeta, NADPH fluorescence decrease slope, 10 min; at 10 µM; stronger effect = lower value
[6] = target: Alpha-2C adrenergic receptor (Homo sapiens) (UniProt P18825); assay: compounds altering alpha2C-coupled GIRK flux – cell-based, HEK293 alpha2C/GIRK1/2, thallium flux, primary screen (AID 624;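 active = fluorescence slope after compound addition differing from the mean of all screened samples at 99.7% confidence, in either direction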;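 note: slope of fluorescence ratio to pre-addition baseline per second over 15 to 24 s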); settings: thallium flux BTC fluorescence, at 10 µM, actives lie on both sides
Chain of Alpha-2C adrenergic receptor (Homo sapiens) (P18825 whole entry, looked up): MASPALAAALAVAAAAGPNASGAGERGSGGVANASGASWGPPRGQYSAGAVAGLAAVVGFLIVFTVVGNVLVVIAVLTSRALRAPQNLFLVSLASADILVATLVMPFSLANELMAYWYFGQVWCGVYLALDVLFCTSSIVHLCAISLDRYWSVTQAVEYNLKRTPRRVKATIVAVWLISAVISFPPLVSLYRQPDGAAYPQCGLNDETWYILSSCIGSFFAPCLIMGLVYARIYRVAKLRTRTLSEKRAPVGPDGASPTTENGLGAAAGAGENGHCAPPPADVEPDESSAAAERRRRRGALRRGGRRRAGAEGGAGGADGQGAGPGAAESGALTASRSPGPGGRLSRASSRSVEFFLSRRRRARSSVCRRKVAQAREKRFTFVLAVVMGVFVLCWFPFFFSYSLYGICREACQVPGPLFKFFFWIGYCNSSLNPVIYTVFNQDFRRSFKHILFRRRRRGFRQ

[7] = blockers of RIG-like receptor reporter activation – cell-based, Sendai virus stimulus, luciferase, 10K MLSCN set, TLR/RLR signaling modifier project, primary screen (AID 602276;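 active = inhibition at or above 50% at 10 µM; inactive = inhibition below 50%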;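 note: firefly luciferase from ISG56 promoter only with Renilla not read in this screen; 0% = Sendai virus plus DMSO and 100% = medium plus DMSO without virus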); settings: HEK293 RL24 IRF3 luciferase reporter, at 10 µM, stronger effect = higher value
[8] = TLR3 IRF3 reporter activation blockers – cell-based, poly I:C stimulus, luciferase, 10K MLSCN set, primary screen (AID 602277;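 active = inhibition of the reporter signal at or above 50%; inactive = inhibition below 50%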); settings: HEK293-TLR3 RL24 IRF3 luciferase reporter, at 10 µM, stronger effect = higher value

Structure (SMILES) | cell count [1] | inhibition [1] | inhibition of aggregation [2] | nuclei count [2] | inhibition [3] | nuclei count [3] | fluorescence slope [4] | NADPH fluorescence slope [5] | slope [6] | inhibition [7] | inhibition [8]
COc1ccc(C2C(C#N)=C(N)OC3=C2C(=O)CC(C)C3)c(OC)c1OC (stereo not drawn) | 349 | 15.6% (inactive) | 5.8% (inactive) | 123% | 11.3% (inactive) | 102% | -0.479 (inactive) | 2e-05 (inactive) | 0.00381 (inactive) | -3.81% (inactive) | 19.1% (inactive)
C(=C\c1ccccc1)/CSc1nnc(-c2ccccn2)n1Cc1ccco1 | 574 | 1.1% (inactive) | -38.4% (inactive) | 24% | -95.8% (inactive) | 109% | -0.5 (inactive) | -5.3e-05 (inactive) | 0.00478 (inactive) | 68.5% (active) | 58.9% (active)
CCOc1cc(C(=O)N(C)Cc2cc3cc(OC)ccc3[nH]c2=O)cc(OCC)c1OCC | 394 | 4% (inactive) | 18.6% (inactive) | 83.8% | -174% (inactive) | 211% | -0.207 (inactive) | -1.5e-05 (inactive) | 0.00515 (inactive) | 15.8% (inactive) | 18.6% (inactive)
COC(=O)c1ccc2c(=O)n(CC3CCCO3)c(=S)[nH]c2c1 (stereo not drawn) | 548 | 16% (inactive) | -9.1% (inactive) | 92.8% | -137% (inactive) | 94.3% | -0.478 (inactive) | -2.8e-05 (inactive) | 0.00617 (inactive) | 14.9% (inactive) | 12.3% (inactive)
Cc1ccccc1Nc1nc(N)nc(CSCc2c(C)noc2C)n1 | 347 | -15.8% (inactive) | -2.4% (inactive) | 93.8% | -16.2% (inactive) | 117% | -0.361 (inactive) | -5.1e-05 (inactive) | 0.00597 (inactive) | -21.3% (inactive) | -33.2% (inactive)
COc1c(C(=O)Nc2c(C)n(C)n(-c3ccccc3)c2=O)ccc2ccccc12 | 239 | -1.7% (inactive) | 16.4% (inactive) | 63.2% | -68.7% (inactive) | 117% | -0.512 (inactive) | -3.9e-05 (inactive) | 0.00486 (inactive) | 6.79% (inactive) | 11.2% (inactive)
CCCOc1ccc(S(=O)(=O)NCCCN2CCOCC2)c2ccccc12 | 402 | 5.8% (inactive) | -33.7% (inactive) | 106% | -43.1% (inactive) | 118% | -0.418 (inactive) | -4.8e-05 (inactive) | 0.00402 (inactive) | 16% (inactive) | 13.7% (inactive)
CCCCCC1CC(CC(C)C(=O)Nc2nncs2)C(=O)O1 (stereo not drawn) | 629 | -7.3% (inactive) | -20.6% (inactive) | 112% | -68% (inactive) | 85.5% | -0.369 (inactive) | 2.3e-05 (inactive) | 0.00624 (inactive) | 11.3% (inactive) | 20.7% (inactive)
CCOC(=O)CCCOC(=O)c1ccc(S(=O)(=O)N(C)C)cc1 | 374 | -12.5% (inactive) | 2.8% (inactive) | 67.5% | -8.8% (inactive) | 106% | -0.454 (inactive) | -4.3e-05 (inactive) | 0.00644 (inactive) | 0.818% (inactive) | 10.6% (inactive)
CSc1nnc(-c2ccc(NC(=O)CCc3ccccc3)cc2)n1C | 711 | -28.4% (inactive) | -1.8% (inactive) | 100% | -79.2% (inactive) | 120% | -0.474 (inactive) | -3e-05 (inactive) | 0.00726 (inactive) | -3.25% (inactive) | 15.4% (inactive)
Cc1[nH]c2ccccc2c(=O)c1CN1CCCCC1 | 400 | 2.1% (inactive) | -1.5% (inactive) | 111% | -47.3% (inactive) | 119% | -0.453 (inactive) | -5.7e-05 (inactive) | 0.00287 (inactive) | 6.83% (inactive) | 36.8% (inactive)
CCOC(=O)C1=C(C)Nc2nnnn2C1c1ccc(OC)c(Br)c1 (stereo not drawn) | 635 | 5.8% (inactive) | -8.3% (inactive) | 94.6% | 2.7% (inactive) | 111% | -0.574 (inactive) | -1.5e-05 (inactive) | 0.00761 (inactive) | -20% (inactive) | -12.8% (inactive)
CCOC(=O)C1CCN(S(=O)(=O)c2cccc(-c3csc(C)n3)c2)CC1 | 234 | 4.4% (inactive) | 8.1% (inactive) | 97.1% | 32.4% (inactive) | 89% | -0.433 (inactive) | -0.000124 (inactive) | 0.0037 (inactive) | 14.1% (inactive) | 2.04% (inactive)
CCN(CC)CCCNS(=O)(=O)c1ccc(OC)cc1 | 460 | 0.5% (inactive) | -18% (inactive) | 110% | -61.5% (inactive) | 134% | -0.429 (inactive) | -0.000105 (inactive) | 0.00623 (inactive) | 13.6% (inactive) | 27.9% (inactive)
Cc1cnc(SCCc2ccncc2)nc1C | 650 | -17% (inactive) | -22.1% (inactive) | 116% | -103% (inactive) | 101% | -0.278 (inactive) | -1.1e-05 (inactive) | 0.00606 (inactive) | 6.48% (inactive) | -3.71% (inactive)
Cc1ccc(N(C(C)C(=O)Nc2ccc(S(=O)(=O)N3CCOCC3)cc2)S(C)(=O)=O)cc1 (stereo not drawn) | 522 | -7.3% (inactive) | 23.8% (inactive) | 68.3% | -0.3% (inactive) | 92.3% | -0.518 (inactive) | -1.3e-05 (inactive) | 0.00486 (inactive) | 5.72% (inactive) | 10.8% (inactive)
COc1ccccc1NC(=O)CSc1nnc(Cc2cccn2C)n1-c1ccc(F)cc1 | 508 | -7.5% (inactive) | 30.2% (inactive) | 86.3% | -51.1% (inactive) | 113% | -0.529 (inactive) | -2.1e-05 (inactive) | 0.00524 (inactive) | 11.3% (inactive) | 37.8% (inactive)
CCn1nc(CC(=O)Nc2nnc(CC(=O)N3CCCCC3)s2)c2ccccc2c1=O | 385 | 0.2% (inactive) | 2.9% (inactive) | 104% | -289% (inactive) | 95.9% | -0.437 (inactive) | -2.5e-05 (inactive) | 0.00348 (inactive) | 8.15% (inactive) | 25.2% (inactive)
Cc1cccnc1NC(=O)CCCN1C(=O)c2ccccc2C1=O | 366 | 1.7% (inactive) | -11.4% (inactive) | 102% | -32.4% (inactive) | 87.7% | -0.409 (inactive) | -6.3e-05 (inactive) | 0.00485 (inactive) | 11.3% (inactive) | 10.4% (inactive)
COc1ccc(S(=O)(=O)N2CCCC(C(=O)N3CCCCCC3)C2)cc1 (stereo not drawn) | 404 | -5.2% (inactive) | -0.4% (inactive) | 106% | -8.6% (inactive) | 105% | -0.403 (inactive) | -5e-05 (inactive) | 0.00316 (inactive) | 12% (inactive) | 10.4% (inactive)
CC(CCc1ccccc1)NCc1ccncc1 (stereo not drawn) | 564 | 3% (inactive) | -1.8% (inactive) | 109% | -75.4% (inactive) | 130% | -0.409 (inactive) | -1.4e-05 (inactive) | 0.00748 (inactive) | 12.9% (inactive) | 23.5% (inactive)
O=C(CCN1C(=O)c2ccccc2C1=O)NCCN1CCOCC1 | 377 | -10.6% (inactive) | 10.7% (inactive) | 96.7% | -6% (inactive) | 97% | -0.452 (inactive) | 2.7e-05 (inactive) | 0.00342 (inactive) | -7.29% (inactive) | 20.7% (inactive)
O=C(CCCCn1c(=O)c2ccccc2n(Cc2ccc(Cl)cc2)c1=O)NCc1ccco1 | 613 | -7.3% (inactive) | -8.5% (inactive) | 81.8% | -95.8% (inactive) | 110% | -0.466 (inactive) | -1.3e-05 (inactive) | 0.00636 (inactive) | 45.2% (inactive) | 33.2% (inactive)
CCc1nnc(NC(=O)CSc2nnc(-c3ccc(OC)cc3)n2C)s1 | 648 | 14.3% (inactive) | 21.9% (inactive) | 66.3% | 5.4% (inactive) | 112% | -0.609 (inactive) | -3e-05 (inactive) | 0.00434 (inactive) | 12.5% (inactive) | 20.1% (inactive)
CCSc1nc2ccccc2n1CC(N)=O | 400 | 2.1% (inactive) | -4% (inactive) | 114% | -62.6% (inactive) | 113% | -0.449 (inactive) | -0.000317 (inactive) | 0.00599 (inactive) | 14.3% (inactive) | 20.8% (inactive)
CCOC(=O)C1CSC(CC(=O)Nc2ccc(Cl)cc2)C(=O)N1 (stereo not drawn) | 704 | 3.9% (inactive) | 7.4% (inactive) | 103% | -56.7% (inactive) | 132% | -0.325 (inactive) | -4.9e-05 (inactive) | 0.00513 (inactive) | -5.63% (inactive) | 1.5% (inactive)
CCc1ccccc1NC(=O)c1cnc2n(c1=O)CCS2 | 582 | -3.9% (inactive) | -4.9% (inactive) | 94.6% | -4.7% (inactive) | 117% | -0.494 (inactive) | -1.7e-05 (inactive) | 0.00691 (inactive) | 12.7% (inactive) | -13.2% (inactive)
COc1ccc(CNC(=O)c2nnn(Cc3ccc(OC)cc3)c2N)cc1 | 649 | 2.8% (inactive) | -8.9% (inactive) | 84.9% | -6.7% (inactive) | 92.2% | -0.624 (inactive) | -2.4e-05 (inactive) | 0.00639 (inactive) | 12.2% (inactive) | 22.1% (inactive)
